Drawing on PubChem BioAssay, this text covers growth inhibition, inhibition and outcome for 20 compounds.

Test [1] in a line: antimalarial activity against Dd2 strain (AID 2302;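 active = growth inhibition above 50% at the single 2 µM test dose, taken to imply half-maximal potency below 2 µM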;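 also: 0% = DMSO untreated growth and 100% = chloroquine plus artemisinin killed control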). The settings on record: P. falciparum Dd2 in RBCs, LDH growth readout, 72 h; at 2 µM; stronger effect = higher value.
Test [2] can be described thus: human hepatoma cell viability loss – ATP luminescence, cytotoxicity control for P. falciparum antimalarial project, primary screen (AID 2303;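 active = inhibition above 50%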;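 also: 0% = DMSO wells and 100% = digitonin-killed cells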). The settings on record: HepG2 viability, 24-48 h, at 10 µM, stronger effect = higher value.
In test [3] the target is L-lactate dehydrogenase (Plasmodium falciparum (isolate CDC / Honduras)) (UniProt Q27743). In words: PfLDH activity inhibition – cell lysate, 3D7 strain, counter-screen for P. falciparum growth inhibition project (AID 2304).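 Also: 0% = vehicle and 100% = reference inhibitor.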 The conditions noted are these: P. falciparum 3D7 crude extract, LDH APAD/NBT absorbance; at 2 µM; stronger effect = higher value. On the technique in general: A counterscreen serves to expose hits that act by an unwanted route or on another target.

Test [4] can be described thus: inhibition of 3D7 malaria parasite growth – strain 3D7 (AID 2306).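 Also: 0% = DMSO wells and 100% = chloroquine plus artemisinin control wells.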 The conditions noted are these: P. falciparum 3D7 erythrocytic growth, LDH absorbance, 72 h; at 2 µM; stronger effect = higher value.
In test [5] the target is Calcium-dependent protein kinase 1 (Plasmodium falciparum (isolate 3D7)) (UniProt P62344). In words: PfCDPK1 kinase inhibitors, biochemical, TCAMS library (AID 1159585; cut-off not given, nearly all actives have IC50 up to about 0.98 µM;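 also: inhibitors leave more ATP so luminescence rises with inhibition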). The settings on record: recombinant PfCDPK1, Kinase-Glo ATP depletion luminescence. In general terms: Kinase-Glo reads ATP consumption through a luciferase reaction.
Test [6] has as its target Plasmodium falciparum protein kinase 6 (PK6, PF3D7_1337100) (UniProt Q8IDW1). Description: PfPK6 kinase inhibitors, biochemical, TCAMS library (AID 1159586). The conditions noted are these: recombinant PfPK6, Kinase-Glo ATP depletion luminescence.
For test [7], the target named is Protein kinase 7 (PK7), Plasmodium falciparum 3D7 (PF3D7_0213400) (UniProt Q7YTF7). In words: inhibition of Plasmodium PK7 catalytic activity – biochemical, TCAMS antimalarial set, Kinase-Glo luminescence (AID 1159587). The settings on record: recombinant PfPK7, Kinase-Glo ATP depletion luminescence.
Test [8] addresses Calcium-dependent protein kinase 4 (Plasmodium falciparum (isolate 3D7)) (UniProt Q8IBS5). Description: PfCDPK4 kinase inhibitors, biochemical, TCAMS library (AID 1159588; cut-off not given, nearly all actives have IC50 up to about 0.91 µM). The settings on record: recombinant PfCDPK4, Kinase-Glo ATP depletion luminescence.

SMILES strings stand for the structures. A number with no mark means an inactive call. For some of these results: Potency and affinity values are given separately. Calls of active or inactive are those of the source. Unless noted, no rule for the calls is given here.

Chain of Protein kinase 7 (PK7), Plasmodium falciparum 3D7 (PF3D7_0213400) (Q7YTF7 1-343): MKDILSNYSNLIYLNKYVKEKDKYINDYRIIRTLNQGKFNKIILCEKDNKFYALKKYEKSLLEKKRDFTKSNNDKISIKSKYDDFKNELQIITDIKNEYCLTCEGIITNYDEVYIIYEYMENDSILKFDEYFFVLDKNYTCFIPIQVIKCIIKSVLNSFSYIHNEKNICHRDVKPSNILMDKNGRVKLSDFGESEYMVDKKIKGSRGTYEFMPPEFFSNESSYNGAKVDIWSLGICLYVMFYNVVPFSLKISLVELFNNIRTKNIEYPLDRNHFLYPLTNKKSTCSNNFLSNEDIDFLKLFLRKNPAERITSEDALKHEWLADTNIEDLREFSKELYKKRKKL
Chain of Calcium-dependent protein kinase 1 (Plasmodium falciparum (isolate 3D7)) (P62344 whole entry, looked up): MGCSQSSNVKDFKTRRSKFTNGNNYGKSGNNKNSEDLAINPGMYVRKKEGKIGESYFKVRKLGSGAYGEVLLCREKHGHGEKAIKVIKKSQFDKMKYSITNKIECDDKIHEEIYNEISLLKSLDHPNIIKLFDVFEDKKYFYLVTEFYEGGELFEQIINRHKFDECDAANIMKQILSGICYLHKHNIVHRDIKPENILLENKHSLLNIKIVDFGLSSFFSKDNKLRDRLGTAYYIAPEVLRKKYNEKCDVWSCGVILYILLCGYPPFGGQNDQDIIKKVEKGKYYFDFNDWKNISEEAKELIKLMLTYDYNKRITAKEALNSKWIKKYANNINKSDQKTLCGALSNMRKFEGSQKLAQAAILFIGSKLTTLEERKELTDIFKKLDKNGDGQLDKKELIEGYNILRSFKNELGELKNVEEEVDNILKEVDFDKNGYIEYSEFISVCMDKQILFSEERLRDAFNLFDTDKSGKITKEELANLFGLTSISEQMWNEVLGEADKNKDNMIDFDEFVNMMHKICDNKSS
Chain of Plasmodium falciparum protein kinase 6 (PK6, PF3D7_1337100) (Q8IDW1 1-305): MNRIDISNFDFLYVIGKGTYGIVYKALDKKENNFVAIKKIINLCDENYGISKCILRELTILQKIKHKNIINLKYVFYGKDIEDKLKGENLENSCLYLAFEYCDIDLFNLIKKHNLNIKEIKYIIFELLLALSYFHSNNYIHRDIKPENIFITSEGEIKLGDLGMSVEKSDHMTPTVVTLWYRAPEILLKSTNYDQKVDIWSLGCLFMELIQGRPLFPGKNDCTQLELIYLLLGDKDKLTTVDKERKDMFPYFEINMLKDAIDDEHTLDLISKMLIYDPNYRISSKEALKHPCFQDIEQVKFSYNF
Chain of L-lactate dehydrogenase (Plasmodium falciparum (isolate CDC / Honduras)) (Q27743 whole entry, looked up): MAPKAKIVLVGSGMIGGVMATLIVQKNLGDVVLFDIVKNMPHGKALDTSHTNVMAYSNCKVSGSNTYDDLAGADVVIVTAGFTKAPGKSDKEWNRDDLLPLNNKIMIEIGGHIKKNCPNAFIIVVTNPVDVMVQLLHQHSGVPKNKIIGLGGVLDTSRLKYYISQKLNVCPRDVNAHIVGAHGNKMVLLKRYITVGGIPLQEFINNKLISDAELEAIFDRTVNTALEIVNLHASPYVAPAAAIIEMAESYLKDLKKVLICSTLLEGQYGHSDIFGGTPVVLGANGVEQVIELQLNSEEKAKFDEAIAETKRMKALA
Chain of Calcium-dependent protein kinase 4 (Plasmodium falciparum (isolate 3D7)) (Q8IBS5 whole entry, looked up): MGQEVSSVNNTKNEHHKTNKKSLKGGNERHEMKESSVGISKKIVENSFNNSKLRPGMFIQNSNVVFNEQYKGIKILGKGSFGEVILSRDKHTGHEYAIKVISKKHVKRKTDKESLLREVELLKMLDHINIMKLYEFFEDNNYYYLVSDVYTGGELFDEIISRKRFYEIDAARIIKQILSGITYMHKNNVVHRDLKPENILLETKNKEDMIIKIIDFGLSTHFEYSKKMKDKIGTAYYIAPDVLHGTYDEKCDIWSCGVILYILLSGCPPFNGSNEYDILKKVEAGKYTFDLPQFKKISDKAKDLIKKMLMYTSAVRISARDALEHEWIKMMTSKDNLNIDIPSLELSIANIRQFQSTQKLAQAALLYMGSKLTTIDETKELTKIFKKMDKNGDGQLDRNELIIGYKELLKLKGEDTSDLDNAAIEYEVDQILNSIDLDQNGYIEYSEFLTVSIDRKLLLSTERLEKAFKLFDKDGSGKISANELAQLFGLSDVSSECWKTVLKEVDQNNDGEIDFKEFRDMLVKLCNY

For `O=C(Nc1ccc(CN2CCOCC2)cc1)c1ccc(-c2ccc(Br)cc2)o1`, the results for the growth inhibition in test [1] and in test [4] were -4% and 92% (active), respectively. Besides, the inhibition (usually the drop in the measured response relative to a control, in per cent) was 3% in test [2] and -2% in test [3]. Moreover, the result in test [5], in test [6], in test [7] and in test [8] was inactive.

Regarding `CCCC(C)NC(=O)[C@H](CC1CCCCC1)NC(=O)c1ccc(O)c(-c2ccc(OC)cc2)c1` (stereo not given in full), the results for the growth inhibition in test [1] and in test [4] were 37% and 89% (active), respectively. Also, the inhibition in test [2] is 3%; in test [3], 1%. The result in test [5], in test [6], in test [7] and in test [8] was inactive.

With `Cn1c(NC(=O)C2CCC(CNC(=O)c3ccc(O)c(-c4cccc([N+](=O)[O-])c4)c3)CC2)nc2ccccc21` (stereo not given), the growth inhibition is 97% (active) in test [1] and 95% (active) in test [4]. The inhibition in test [2] was 6%; in test [3] it was -5%. The outcome in test [5], in test [6], in test [7] and in test [8] was inactive.

As for `O=C(NC1CCCCC1)N(Cc1cccc(-c2ccc(CNCCc3ccccc3)cc2)c1)C1CCN(Cc2ccccc2)CC1`, the growth inhibition in test [1] and in test [4] was 93% (active) throughout. For the same compound, the inhibition in test [2] is 61% (active); in test [3], 4%. Also, the result in test [5], in test [6], in test [7] and in test [8] was inactive.

As to `CC1(CCCCN2CCC(c3c[nH]c4cnccc34)CC2)C(=O)Nc2cccc(Cl)c21` (stereo not given), the growth inhibition was -1% in test [1] and 100% (active) in test [4]. Besides, the values for the inhibition in test [2] and in test [3] were 26% and 0%, respectively. For the same compound, the outcome in test [5], in test [6], in test [7] and in test [8] was inactive.

As to `COc1cccc(C(=O)NC(C=Cc2ccccc2)c2cc(Cl)c3cccnc3c2O)c1` (stereo not given), the growth inhibition in test [1] is 58% (active); in test [4] it was 95% (active). The inhibition is 27% in test [2] and -1% in test [3]. Further, the outcome in test [5], in test [6], in test [7] and in test [8] was inactive.

As to `O=C(CSc1nc2ccc([N+](=O)[O-])cc2s1)Nc1ccccc1-c1ccccc1`, the growth inhibition in test [1] was 49%; in test [4], 80% (active). Further, the inhibition in test [2] was -1%; in test [3] it was 0%. Moreover, the outcome in test [5], in test [6], in test [7] and in test [8] was inactive.

With `O=S(=O)(c1c(Cl)cc(Cl)cc1Cl)N1CCCCC(c2ccc(F)c(F)c2)=N1`, the growth inhibition was 65% (active) in test [1] and 87% (active) in test [4]. Also, the results for the inhibition in test [2] and in test [3] were 5% and -1%, respectively. Further, the outcome in test [5], in test [6], in test [7] and in test [8] was inactive.

Regarding `CCCCCN1C(=O)N(c2ccc(Cl)c(Cl)c2)C(N(O)C(=O)Nc2ccc(Cl)c(Cl)c2)C1(C)C` (stereo not given), the growth inhibition was 99% (active) in test [1] and 94% (active) in test [4]. The inhibition is -2% in test [2] and 6% in test [3]. Also, the result in test [5], in test [6], in test [7] and in test [8] was inactive.

For the compound `O=C(Nc1ccc2nc3n(c(=O)c2c1)CCCCC3)C(=O)N1CCC(Cc2ccccc2)CC1`, the growth inhibition in test [1] was 70% (active); in test [4] it was 91% (active). Further, the inhibition is 12% in test [2] and 0% in test [3]. The result in test [5], in test [6], in test [7] and in test [8] was inactive.

As for `O=C(Nc1ccc(-c2nc3cc4ccccc4cc3[nH]2)cc1)c1cccc(Br)c1`, the growth inhibition in test [1] was 89% (active); in test [4], 101% (active). Further, the figures for the inhibition in test [2] and in test [3] were 50% (active) and -5%, respectively. The outcome in test [5], in test [6], in test [7] and in test [8] was inactive.

Regarding `N#Cc1cccc(C(=O)Nc2ccc(-c3cccc(CN4CCC(O)CC4)c3)cc2)c1`, the results for the growth inhibition in test [1] and in test [4] were 68% (active) and 100% (active), respectively. Moreover, the inhibition was 33% in test [2] and 7% in test [3]. Moreover, the outcome in test [5], in test [6], in test [7] and in test [8] was inactive.

On to `COc1cccc(Nc2nc(C)cc(Nc3cccc(C#N)c3)n2)c1`, for which the growth inhibition is 92% (active) in test [1] and 101% (active) in test [4]. Further, the inhibition was -2% in test [2] and -3% in test [3]. The result in test [5], in test [6], in test [7] and in test [8] was inactive.

`CCOc1ccc(C=CC(=O)Nc2ccc3nc(N4CCOCC4)cc(C)c3c2)cc1OC`: the results for the growth inhibition in test [1] and in test [4] were 23% and 92% (active), respectively. Moreover, the inhibition in test [2] is 14%; in test [3] it was 5%. Further, the outcome in test [5], in test [6], in test [7] and in test [8] was inactive.

On to `CCc1nc2nc(C)cc(Nc3cc(C)cc(C)c3)n2n1`, for which the growth inhibition in test [1] and in test [4] was 96% (active) each time. Also, the inhibition in test [2] is 21%; in test [3] it was 7%. For the same compound, the outcome in test [5], in test [6], in test [7] and in test [8] was inactive.

In the case of `CN(C)Cc1ccc(-c2cc3c(Nc4ccc(OCc5cccc(F)c5)c(Cl)c4)ncnc3s2)[nH]1`, the growth inhibition was 84% (active) in test [1] and 100% (active) in test [4]. Besides, the inhibition in test [2] is 8%; in test [3], -1%. The result in test [5], in test [6], in test [7] and in test [8] was inactive.

On to `CCN(CC)CCON=Cc1cc(C)c2[nH]c3ccc(OCc4ccccc4)cc3c2c1C`, for which the figures for the growth inhibition in test [1] and in test [4] were 29% and 98% (active), respectively. Moreover, the results for the inhibition in test [2] and in test [3] were 29% and 1%, respectively. The result in test [5], in test [6], in test [7] and in test [8] was inactive.

`Fc1ccc2nc(-c3cccc(-c4ccc(CNCc5cnn(-c6ccccc6)n5)cc4)c3)[nH]c2c1`: the growth inhibition in test [1] was 22%; in test [4] it was 98% (active). For the same compound, the inhibition in test [2] was 18%; in test [3], -3%. Further, the result in test [5], in test [6], in test [7] and in test [8] was inactive.

For the compound `Cc1cccc(C)c1CNc1cccc(-c2nc(C)c(C)[nH]2)c1`, the growth inhibition was 44% in test [1] and 99% (active) in test [4]. For the same compound, the results for the inhibition in test [2] and in test [3] were 58% (active) and -3%, respectively. Also, the outcome in test [5], in test [6], in test [7] and in test [8] was inactive.

`Oc1ccc(-c2cncc(NCc3ccc(F)c(F)c3)c2)cc1`: the results for the growth inhibition in test [1] and in test [4] were 80% (active) and 95% (active), respectively. Moreover, the values for the inhibition in test [2] and in test [3] were -14% and -3%, respectively. Moreover, the outcome in test [5], in test [6], in test [7] and in test [8] was inactive.
